This is an account of results in ChEMBL document CHEMBL1961873, “Compounds: GSK PKIS; Assays: Nanosyn kinase panel” (2012).

What is called inhibition is the relative decrease from the control value, in per cent.

Where “and” joins values, the source holds several entries; their conditions need not be identical. Equal values may be shown once.

In one assay the target is T1, Dual specificity protein kinase TTK (Homo sapiens) (UniProt P33981).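 Note: reported figures are mean TTK inhibition at 1 µM.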
T1 sequence (whole entry): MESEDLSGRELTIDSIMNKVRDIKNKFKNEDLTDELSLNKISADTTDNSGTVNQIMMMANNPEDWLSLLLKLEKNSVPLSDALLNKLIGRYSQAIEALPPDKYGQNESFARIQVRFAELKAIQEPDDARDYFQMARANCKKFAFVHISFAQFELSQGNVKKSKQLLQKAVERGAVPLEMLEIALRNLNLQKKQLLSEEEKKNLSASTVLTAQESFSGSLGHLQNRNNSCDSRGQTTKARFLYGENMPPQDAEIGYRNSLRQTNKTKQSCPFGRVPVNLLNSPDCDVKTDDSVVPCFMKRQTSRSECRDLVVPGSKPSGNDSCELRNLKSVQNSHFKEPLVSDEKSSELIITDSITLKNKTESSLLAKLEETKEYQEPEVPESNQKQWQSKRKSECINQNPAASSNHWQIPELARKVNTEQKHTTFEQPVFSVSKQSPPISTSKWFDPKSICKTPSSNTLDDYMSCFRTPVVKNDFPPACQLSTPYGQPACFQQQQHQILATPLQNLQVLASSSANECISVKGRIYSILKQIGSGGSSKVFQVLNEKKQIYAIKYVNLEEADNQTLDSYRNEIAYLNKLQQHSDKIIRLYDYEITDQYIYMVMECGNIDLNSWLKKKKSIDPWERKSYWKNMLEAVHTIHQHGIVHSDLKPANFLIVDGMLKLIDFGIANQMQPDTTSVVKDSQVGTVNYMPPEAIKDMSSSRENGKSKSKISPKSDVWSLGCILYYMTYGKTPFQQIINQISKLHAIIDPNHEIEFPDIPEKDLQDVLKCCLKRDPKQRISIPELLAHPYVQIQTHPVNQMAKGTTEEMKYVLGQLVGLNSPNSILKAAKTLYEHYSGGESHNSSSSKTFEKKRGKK
The settings on record: at 1 µM.
Consider `CS(=O)(=O)CCNCc1ccc(-c2ccc3ncnc(Nc4ccc(OCc5ccccc5)cc4)c3c2)o1`, for which the inhibition is 7.19%.
Take `NS(=O)(=O)c1ccc(N/N=C2\C(=O)Nc3ccc(C(=O)NCc4ccncc4)cc32)cc1`: the inhibition was 69.2%.
Same read-out and setting: as for `COc1cc(N2CCN(C(C)C)CC2)ccc1Nc1nc(Nc2cccc(F)c2C(=O)O)c2cc[nH]c2n1`, the figure is 77.3%; as for `CC1=C(C(=O)Nc2ccc3[nH]nc(C)c3c2)C(c2ccc(C(F)(F)F)cc2)CC(=O)N1` (stereo unspecified), -0.26%.
In the case of `O=C(O[C@H]1CN[C@H](C#Cc2cc3ncnc(Nc4ccc(OCc5cccc(F)c5)c(Cl)c4)c3s2)C1)N1CCOCC1`, the inhibition came out at 13%.
In the case of `COc1cccc(Nc2nccc(-c3cnn4ncccc34)n2)c1`, the inhibition is 22.8%.
As for `CNC(=O)c1sc(-n2cnc3cc(OC)c(OC)cc32)cc1OCc1ccccc1C(F)(F)F`, the inhibition was 7.09%.
As for `COc1cc2c(cc1Nc1nc(Nc3cccc(F)c3C(N)=O)c3cc[nH]c3n1)N(C(=O)CN1CCN(C(C)C)CC1)CC2`, the inhibition amounted to 47.7%.
The same measure, in the same setting: in the case of `Fc1ccc(Nc2nccc(-c3c(-c4ccc(C(F)(F)F)cc4)nn4ncccc34)n2)cc1F` it was 8.25%; in that of `Cn1c(-c2nonc2N)nc2cnccc21`, 8.28%; in that of `CS(=O)(=O)Nc1ccc(-c2ccc3c(NC(=O)C4CC4)n[nH]c3c2)cc1`, 11.9%.
Still for that read-out and setting: as for `COc1cccc(-n2ncc3c(N/N=C/c4ccc(C(=O)NCCN(C)C)cc4)ncnc32)c1`, the figure is 11.6%.
`COc1cc(N2CCN(C(C)C)CC2)ccc1Nc1nc(Nc2cccc3ncccc23)c2cc[nH]c2n1`: the inhibition was found to be 69.5%.
On the same count and under the same terms, in the case of `CCCNc1cccc(-n2ncc3c(N/N=C/c4ccncc4)ncnc32)c1` it was 15.7%.
The same measure, in the same setting: in the case of `NC(=O)c1ccc2c(-c3ccnc(NCCCO)n3)c(-c3ccc(F)cc3)nn2c1` it was 12.1%.

The target of a further assay is T2, Aurora kinase A (Homo sapiens) (UniProt O14965).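 Note: each reported value is a mean percent inhibition of Aurora-A.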
T2 sequence (whole entry): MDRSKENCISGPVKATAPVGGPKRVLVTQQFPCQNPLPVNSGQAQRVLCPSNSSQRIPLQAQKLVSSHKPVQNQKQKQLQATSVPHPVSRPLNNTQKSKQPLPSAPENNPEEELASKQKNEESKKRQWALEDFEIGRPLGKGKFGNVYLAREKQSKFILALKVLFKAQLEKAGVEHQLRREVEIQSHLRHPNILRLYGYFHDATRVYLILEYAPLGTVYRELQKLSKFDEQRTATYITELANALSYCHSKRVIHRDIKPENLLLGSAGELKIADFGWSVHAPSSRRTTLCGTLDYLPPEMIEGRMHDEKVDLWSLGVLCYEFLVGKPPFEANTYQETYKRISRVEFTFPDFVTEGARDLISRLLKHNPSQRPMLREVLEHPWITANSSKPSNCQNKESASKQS
The settings on record: at 0.1 µM.
In the case of `NS(=O)(=O)c1ccc(N/N=C2\C(=O)Nc3cccc(CCc4ccncc4)c32)cc1`, the inhibition was 28.1%.
With `COC(=O)Nc1nc2ccc(Oc3ccc(NC(=O)Nc4cc(C(F)(F)F)ccc4F)cc3)cc2s1`, the inhibition turned out to be 1.12%.
On the same count and under the same terms, as for `CCn1c(-c2nonc2N)nc2cncc(C(=O)NCCNC)c21`, the figure is 3.09%.
Same read-out and setting: as for `Cc1cc(O)cc(C)c1/C=C/c1cncc(C(=O)OC(C)(C)C)c1`, the figure is 2.02%.
Take `CS(=O)(=O)CCNCc1ccc(-c2ccc3ncnc(Nc4ccc(OCc5cccc(C(F)(F)F)c5)cc4)c3c2)o1`: the inhibition came out at 3.79%.
On the same count and under the same terms, in the case of `COC(=O)Nc1nc2cc(Oc3ccc(NC(=O)Nc4ccccc4)cc3)ccc2[nH]1` it was 2.47%; in that of `O=C1Nc2ccccc2/C1=C1\CCc2cc(O)ccc21`, 8.42%; in that of `CC1(C)CC(n2cnc(-c3ccc(F)cc3)c2-c2ccnc(N)n2)CC(C)(C)N1`, -0.03%.
Same read-out and setting: as for `COc1ccc(-c2nn3ncccc3c2-c2ccnc(Nc3ccc(F)c(F)c3)n2)cc1`, the figure is 2.87%; as for `CCS(=O)(=O)c1ccc(OC)c(Nc2ncc(-c3cccc(C(C)=O)c3)o2)c1`, 2.45%.
On the same count and under the same terms, in the case of `COc1cc(Nc2ncc(-c3ccccc3)o2)cc(OC)c1` it was 5.61%.
On to `c1cnn2ncc(-c3ccnc(NCCCN4CCOCC4)n3)c2c1`, for which the inhibition is 2.65%.
On the same count and under the same terms, as for `Cc1c2ccc(N(C)c3ccnc(Nc4cccc(S(N)(=O)=O)c4)n3)cc2nn1C`, the figure is 11.7%.
As to `CS(=O)(=O)Nc1ccc(-c2cc(-c3ccccc3)cc(C(N)=O)c2N)cc1`, the inhibition turned out to be 1.29%.
As for `O=C(O[C@H]1CN[C@H](C#Cc2cc3ncnc(Nc4ccc5c(cnn5Cc5ccccc5)c4)c3s2)C1)N1CCOCC1`, the inhibition came out at 1.41%.
Consider `Nc1nonc1-c1nc2cnccc2n1C1CC1`, for which the inhibition was 3.77% and -2.63%.
Consider `CS(=O)(=O)CCNCc1ccc(-c2ccc3ncnc(Nc4ccc(OCc5ccccc5)cc4)c3c2)o1`, for which the inhibition was determined as 3.51%.
As for `NS(=O)(=O)c1ccc(N/N=C2\C(=O)Nc3ccc(C(=O)NCc4ccncc4)cc32)cc1`, the inhibition was determined as 6.11%.
Consider `COc1cc(N2CCN(C(C)C)CC2)ccc1Nc1nc(Nc2cccc(F)c2C(=O)O)c2cc[nH]c2n1`, for which the inhibition worked out at 3.47%.
Take `CC1=C(C(=O)Nc2ccc3[nH]nc(C)c3c2)C(c2ccc(C(F)(F)F)cc2)CC(=O)N1` (stereo unspecified): the inhibition stood at 17.9%.
Same read-out and setting: in the case of `O=C(O[C@H]1CN[C@H](C#Cc2cc3ncnc(Nc4ccc(OCc5cccc(F)c5)c(Cl)c4)c3s2)C1)N1CCOCC1` it was 1.79%; in that of `COc1cccc(Nc2nccc(-c3cnn4ncccc34)n2)c1`, 11.9%.
On the same count and under the same terms, as for `CNC(=O)c1sc(-n2cnc3cc(OC)c(OC)cc32)cc1OCc1ccccc1C(F)(F)F`, the figure is 3.14%.
In the case of `COc1cc2c(cc1Nc1nc(Nc3cccc(F)c3C(N)=O)c3cc[nH]c3n1)N(C(=O)CN1CCN(C(C)C)CC1)CC2`, the inhibition is 0.69%.
Regarding `Fc1ccc(Nc2nccc(-c3c(-c4ccc(C(F)(F)F)cc4)nn4ncccc34)n2)cc1F`, the inhibition is 3.59%.
As to `Cn1c(-c2nonc2N)nc2cnccc21`, the inhibition worked out at 1.22%.
Turning to `CS(=O)(=O)Nc1ccc(-c2ccc3c(NC(=O)C4CC4)n[nH]c3c2)cc1`, the inhibition turned out to be 2.55%.
On the same count and under the same terms, as for `COc1cccc(-n2ncc3c(N/N=C/c4ccc(C(=O)NCCN(C)C)cc4)ncnc32)c1`, the figure is 8.37%; as for `COc1cc(N2CCN(C(C)C)CC2)ccc1Nc1nc(Nc2cccc3ncccc23)c2cc[nH]c2n1`, 0.64%.
The same measure, in the same setting: as for `CCCNc1cccc(-n2ncc3c(N/N=C/c4ccncc4)ncnc32)c1`, the figure is 9.48%.
Still for that read-out and setting: as for `NC(=O)c1ccc2c(-c3ccnc(NCCCO)n3)c(-c3ccc(F)cc3)nn2c1`, the figure is 1.36%.
